# From PubChem
# A selection: hits, their analogues and other compounds. The true share with any hit is near 3.4%.
# FBW7 activator = FBW7 E3 ligase activators, primary screen, biochemical, AlphaScreen, human; hit rate 0.13% among 650,000; normalized activity (activation), % at 26.1 µM; AID 1259310, 2017; AlphaScreen FBW7–phospho-cyclin E peptide binding, activator screen; in the data active means normalized activity above about 1.9%;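 further: purified mutant Fbw7 with reduced substrate affinity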
# MITF inh = MITF inhibitors, primary screen, biochemical, AlphaScreen, human | Microphthalmia-associated transcription factor (Homo sapiens), O75030 | AlphaScreen MITF homodimerization, bead proximity signal | inhibition, % at 2.6 µM | hit rate 0.91% among 650,000 | AID 1259374, 2018; in the data active means inhibition above about 50%
# TEAD-YAP block = TEAD-YAP interaction inhibition, primary screen, TEAD-YAP interaction inhibitor project, luminescence, HEK-TIYL cells; inhibition, % at 9.12 µM; hit rate 1.4% among 640,000; TEAD-Gal4/YAP UAS-luciferase luminescence; AID 1259422, 2018; in the data active means inhibition above about 32%
# GPR151 ag = activators of human GPR151, primary screen, cell-based, PathHunter beta-arrestin, luminescence; G-protein coupled receptor 151 (Homo sapiens), Q8TDV0; PathHunter beta-arrestin GPR151 cells; activation, % at 11.2 µM; hit rate 1% among 650,000; in the data active means activation above about 4.9%
# Target sequence (Q8TDV0 whole entry, looked up): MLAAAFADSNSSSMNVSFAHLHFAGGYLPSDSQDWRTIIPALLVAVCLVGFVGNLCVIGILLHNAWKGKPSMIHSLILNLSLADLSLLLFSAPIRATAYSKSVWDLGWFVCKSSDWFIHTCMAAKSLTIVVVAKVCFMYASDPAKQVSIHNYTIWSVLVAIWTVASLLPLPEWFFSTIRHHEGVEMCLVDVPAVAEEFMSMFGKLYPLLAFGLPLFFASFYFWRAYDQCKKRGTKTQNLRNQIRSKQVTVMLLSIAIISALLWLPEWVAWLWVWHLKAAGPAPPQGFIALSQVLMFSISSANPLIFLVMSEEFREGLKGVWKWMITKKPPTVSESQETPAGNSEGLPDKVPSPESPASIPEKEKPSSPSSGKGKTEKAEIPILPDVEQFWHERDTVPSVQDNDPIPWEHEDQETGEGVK
# MITF inh conf = MITF inhibitors, retest of hits, confirmation, biochemical, AlphaScreen, triplicate; shares compounds with MITF inh; AlphaScreen MITF homodimerization, biotin/His-MITF beads; inhibition, % at 2.6 µM; hit rate 16% among 4,700; AID 1259372, 2018;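 active means inhibition above a cutoff derived from the DMSO control wells, cut at about 28% in these data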;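 further: inhibitors lower the bead chemiluminescence by keeping MITF from dimerizing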
# AlphaScreen DR = AlphaScreen optical interference compounds, dose response, counter-screen, biochemical, HTS; shares compounds with MITF inh; AlphaScreen optical interference counterscreen, cell-free; IC50, µM; hit rate 6% among 480; AID 1259373, 2018; call rule not given here
# AS interf ctr = AlphaScreen optical interference compounds, counter-screen for MITF inhibitor project, biochemical, triplicate; shares compounds with MITF inh; LysRS AlphaScreen counterscreen, signal interference; inhibition, % at 2.6 µM; hit rate 7.6% among 4,700; AID 1259376, 2018;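 active means inhibition above a cutoff derived from the DMSO control wells, cut at about 30% in these data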
# A number is an active result; - = inactive; . = not tested or not shown.
SMILES,FBW7 activator,MITF inh,TEAD-YAP block,GPR151 ag,MITF inh conf,AS interf ctr,others
O=C(CN1CCN(CC(=O)c2ccco2)CC1)Nc1ccccc1F,-,66,-,-,-,-,
COc1cccc(CN2CCN(C(=O)c3ccncc3)CC2)c1OC,-,83,-,-,-,-,
Cc1ccc(C(c2ccc(C)o2)c2ccccc2N)o1,-,67.1,-,-,-,-,
NC(Cc1ccc(O)cc1)C(=O)O (centres undefined),-,-,-,-,.,.,
COc1cc(CN2CCN(c3ccccc3F)CC2)c([N+](=O)[O-])cc1OC,-,64,-,-,-,-,
O=C(NCc1ccccc1)c1cc2ccccn2n1,-,-,-,-,.,.,
COc1cc(CN2CCN(Cc3ccc(C(F)(F)F)cc3)CC2)cc(OC)c1OC,-,85,-,-,-,-,
CCc1ccc(NC(=O)CSC2=Nc3ccccc3C3=NC(C(C)C)C(=O)N23)cc1 (centres undefined),-,-,-,-,.,.,
O=C(C1CCN(Cc2ccccc2)CC1)N1CCN(C/C=C/c2ccccc2)CC1,-,60,-,-,-,-,
Cc1cccc(-n2nc3c(c2NC(=O)c2ccccc2F)CSC3)c1C,-,-,-,-,.,.,
O=C(C1CCCN(Cc2cccnc2)C1)N1CCCCC1 (centres undefined),-,103.5,-,-,-,-,
COc1cccc(NC(=O)CCN2CCN(C)CC2)c1,-,-,-,-,.,.,
COc1ccccc1-c1cnn2c(N3CCC[C@H]3CO)ccnc12,-,-,-,-,.,.,
CCc1sc(C(=O)Nc2nc(C)cs2)cc1C,-,-,-,-,.,.,
CC(=O)c1ccc(NC(=O)c2noc3c2CCc2ccccc2-3)cc1,-,-,-,-,.,.,
CC(=O)c1ccc(OCCCCN2CCN(C)CC2)cc1,-,52,-,-,-,-,
Cc1ccc(/C(C#N)=C\c2ccco2)cc1,-,55.7,-,-,42.1,-,AlphaScreen DR=-
CC(NC(=O)CNCc1ccccn1)c1ccccc1 (centres undefined),-,74,-,-,-,100,
O=C1c2ccc(-c3nc4ccccc4c(=O)o3)cc2C(=O)N1c1ncc([N+](=O)[O-])s1,-,55.6,-,-,-,-,
O=C(c1ccncc1)N1CCN(Cc2c[nH]c3ccccc23)CC1,-,56.3,-,-,-,-,
COc1ccc(C(=O)NC(=S)N2CCOCC2)cc1Br,-,-,-,-,.,.,
Cc1ccccc1CN1CCN(C(=O)c2cccnc2)CC1,-,61,-,-,-,-,
O=C(N/N=C/c1cccc2cccnc12)c1ccncc1,-,96,-,-,112,100,
Cc1ccccc1OCC(O)Cn1c(N2CCN(C)CC2)nc2c1c(=O)[nH]c(=O)n2C (centres undefined),-,-,-,-,.,.,
O=C1N[C@@H](Cc2ccc(O)cc2)C(=O)N2CCN(C(=O)NCc3ccccc3)C[C@H]12,-,64,-,-,69,-,AlphaScreen DR=-
SMILES,FBW7 activator,MITF inh,TEAD-YAP block,GPR151 ag,MITF inh conf,AS interf ctr,others
COc1cccc(-c2ccc(=O)n(CC(=O)NCC3CCCO3)n2)c1 (centres undefined),-,51,-,-,-,-,
Cn1cccc1CN1CCN(Cc2ccccc2)CC1,-,70,-,-,-,-,
COc1cccc(NC(=O)CSc2cccc3cccnc23)c1,-,-,-,-,.,.,
C=C(C)CONC(=O)c1cnc2sc(C)cn2c1=O,-,-,-,-,.,.,
COc1cccc(CN2CCN(Cc3ccco3)[C@@H](C)C2)c1,-,-,-,-,.,.,
Cc1ccccc1/C=C1\N=C(c2cc(C3=N/C(=C/c4ccccc4C)C(=O)O3)cc(C3=N/C(=C/c4ccccc4C)C(=O)O3)c2)OC1=O,-,58.7,-,-,45.7,-,
O=C(Nc1ccc(F)c(Cl)c1)c1coc(=O)c2ccccc12,-,-,-,-,.,.,
O=C(NCc1ccccc1)c1ccc2cnc(Nc3ccc(-n4cnc(N5CCOCC5)n4)cc3)nc2c1,-,-,-,-,.,.,
O=S(=O)(Nc1cccc2cccnc12)c1ccccc1O,-,60,72,-,87,101,
CC1CCC(N2CCN(Cc3cccc(Cl)c3)CC2)CC1 (centres undefined),-,63.5,-,-,-,-,
COc1cccc(Nc2cc(NCCCO)c([N+](=O)[O-])c3nonc23)c1,-,-,-,-,.,.,
Cc1ccc2[nH]c(C)c(Br)c(=O)c2c1,-,-,-,-,.,.,
O=[N+]([O-])c1cc(C=Nc2ccc(N3CCOCC3)cc2)c(O)c([N+](=O)[O-])c1,-,75,-,-,83,-,AlphaScreen DR=-
COc1ccc(OCCCCCNCCO)cc1,-,-,-,-,.,.,
Cc1cc(NC(=O)C2CCN(C(=O)c3ccc(-n4cccc4)cc3)CC2)no1,-,51,-,-,47,-,AlphaScreen DR=-
CCn1nnc2c(=O)n(CC(=O)c3ccccc3)cnc21,-,-,-,-,.,.,
CCOC(=O)N1CCN(c2nc(C)nc3sc(C)c(C)c23)CC1,-,-,-,-,.,.,
CCOC(=O)C1CCN(Cc2nc3ccc(Cl)cc3n2CCO)CC1,-,72.2,-,-,-,-,
Cn1c(C(=O)N2CCN(c3cccc(Cl)c3)CC2)cc2c(=O)n3ccccc3nc21,-,-,-,-,.,.,
CC1CCCC(NC(=O)COc2cc(=O)n(C)c3ccccc23)C1C (centres undefined),-,-,-,-,.,.,
OC1CCN(c2ccnc3c(-c4ccc(F)c(Cl)c4)cnn23)CC1,-,-,-,-,.,.,
CCOC(=O)c1c(NC(=O)c2cc([N+](=O)[O-])ccc2N2CCN(C)CC2)sc2c1CCCC2,-,-,-,-,.,.,
Cc1cccc(C(=O)NCC(C)(C)CN=C2NS(=O)(=O)c3ccccc32)c1,-,-,-,-,.,.,
O=C1CCCC2=C1C(c1cccc(Br)c1)Nc1ccccc1N2 (centres undefined),-,-,-,-,.,.,
O=C(O)c1ccc(-n2cccc2)cc1Cl,-,79,-,-,75,-,AlphaScreen DR=-
Nc1nc(SCc2ccccn2)[nH]c(=O)c1NC(=O)c1ccc(Cl)cc1,-,-,-,-,.,.,
CCCc1nnc(SCC(=O)Nc2cc(C)on2)n1CC,-,74,-,-,-,-,
CCOC(=O)c1ccc(N2C(=O)C3C(c4ccc(Cl)c(C)c4)OC4(C(=O)c5ccccc5C4=O)C3C2=O)cc1 (centres undefined),-,-,-,-,.,.,
